From PubChem BioAssay (EPA / NIEHS)
Values joined by “and” are separate entries in the source; they are usually repeats but may differ in a detail not shown here. Identical values can stand only once. Records with an inconclusive call do not appear. Some compounds were tested as several samples or in several runs, with calls that do not always agree. Active and inactive are the calls of the source. The calls were made as follows, unless noted: active = hit-call score of the fitted dose curve at least 0.9, where 1 is the maximum; inactive = score below 0.9.

What was measured:
SERPINA7 (gene 6906) = assay: CCTE_GLTED_hTBG: CCTE's human Thyroxine-binding Globulin (TBG) Inhibition Assay, Great Lakes Toxicology and Ecology Division (GLTED) Lab (AID 2284343; active = hit-call score of the fitted dose curve at least 0.9, where 1 is the maximum;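 also: active chemicals lower fluorescence versus DMSO baseline by displacing probe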)
Method in brief: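 Cell-free binding assay in which human TBG is incubated with test chemical for 2 hours and displacement of the fluorescent probe ANSA is read at 380 nm excitation/475 nm emission. Activity is fitted against DMSO as the negative control.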

[1] = CCTE_Mundy_HCI_iCellGluta_NOG_NeuronCount: CCTE's Neurite Outgrowth Assay in iCellGluta cells for Neuron Count, Mundy Lab (AID 2284340; active = hit-call score of the fitted dose curve at least 0.9, where 1 is the maximum;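 also: cells fixed about 48 h after compound addition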)
Method in brief: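 Neuron count read by automated high-content imaging of Hoechst 33342 and betaIII-tubulin/Alexa Fluor-488 labelling in human iPSC glutamatergic neurons. Activity fitted relative to DMSO.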

[2] = CCTE_Mundy_HCI_iCellGluta_NOG_NeuriteCount: CCTE's Neurite Outgrowth Assay in iCellGluta cells for Neurite Count, Mundy Lab (AID 2284342; active = hit-call score of the fitted dose curve at least 0.9, where 1 is the maximum;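 also: chemical exposure about 48 hours starting 2 hours after plating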)
[3] = Tanguay_ZF_120hpf_MO24: Oregon State University Tanguay Lab 24 Hour Post-fertilization zebrafish Assay for Mortality (AID 2284389)
Method in brief: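 Dechorionated wild-type zebrafish embryos, 1 per well, statically exposed from 6 hpf at 28C, 0.64% DMSO final. Mortality scored as binary present/absent at 24 hpf by brightfield microscopy, relative to DMSO.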

[4] = Tanguay_ZF_120hpf_DP24: Oregon State University Tanguay Lab 24 Hour Post-fertilization zebrafish Assay for Delayed Development (AID 2284390)
Method in brief: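 Dechorionated 5D wild-type zebrafish embryos exposed statically from 6 hpf, one per well, 0.64% DMSO final, 28 C, sealed and dark. Developmental progression scored at 24 hpf by brightfield as binary present/absent; dead embryos excluded.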

[5] = Tanguay_ZF_120hpf_CRAN: Oregon State University Tanguay Lab 120 Hour Post-fertilization zebrafish Assay for Craniofacial Malformation (AID 2284397)
Method in brief: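 Dechorionated Tropical 5D wild-type zebrafish embryos, one per well, were statically exposed from 6 to 120 hpf at 28C in 0.64% DMSO, with 5uM trimethyltin chloride as positive control. Craniofacial malformation was scored present/absent by brightfield microscopy, relative to DMSO.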

[6] = Tanguay_ZF_120hpf_AXIS: Oregon State University Tanguay Lab 120 Hour Post-fertilization zebrafish Assay for Axial Malformation (AID 2284398)
Method in brief: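 Dechorionated 5D wild-type zebrafish embryos exposed statically, one per well, from 6 to 120 hpf at 28C, 0.64% DMSO. Axial malformation scored as present/absent by brightfield microscopy at 120 hpf; dead embryos not scored.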

[7] = Tanguay_ZF_120hpf_MORT: Oregon State University Tanguay Lab 120 Hour Post-fertilization zebrafish Assay for Mortality (AID 2284399)
Method in brief: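 Dechorionated wild-type Tropical 5D zebrafish embryos, one per well from 6 hpf, static exposure to 120 hpf at 28C in sealed dark plates, 0.64% DMSO final. Mortality scored as binary by brightfield at 24 and 120 hpf.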

[8] = Tanguay_ZF_120hpf_EDEM: Oregon State University Tanguay Lab 120 Hour Post-fertilization zebrafish Assay for Edema Malformation (AID 2284400)
Method in brief: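 Dechorionated Tropical 5D wild-type embryos, one per well, statically exposed from 6 to 120 hpf at 28C in 0.64% DMSO. Edema scored present/absent by brightfield microscopy at 120 hpf; dead embryos not scored; fit versus DMSO.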

[9] = Tanguay_ZF_120hpf_MUSC: Oregon State University Tanguay Lab 120 Hour Post-fertilization zebrafish Assay for Muscle Malformation (AID 2284401)
Method in brief: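 Dechorionated Tropical 5D wild-type zebrafish embryos exposed statically from 6 to 120 hpf at 28C, one per well, in 0.64% DMSO. Muscle malformation scored present/absent by brightfield microscopy at 120 hpf, fitted against DMSO.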

[10] = Tanguay_ZF_120hpf_BRN: Oregon State University Tanguay Lab 120 Hour Post-fertilization zebrafish Assay for Brain Region Malformation (AID 2284402)
Method in brief: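 Dechorionated wild-type Tropical 5D zebrafish embryos exposed statically from 6 to 120 hpf at 28C, one per well, 0.64% DMSO final. Brain malformation scored at 120 hpf by brightfield as present/absent; dead embryos not scored.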

[11] = Tanguay_ZF_120hpf_TCHR: Oregon State University Tanguay Lab 120 Hour Post-fertilization zebrafish Assay for Touch Responsive (AID 2284403)
Method in brief: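 Dechorionated Tropical 5D wild-type zebrafish embryos, one per well from 6 hpf, were statically exposed to 120 hpf at 28 °C (0.64% DMSO). Touch response was scored present/absent at 120 hpf and not scored in dead larvae.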

[12] = Tanguay_ZF_120hpf_ANY: Oregon State University Tanguay Lab 120 Hour Post-fertilization zebrafish Assay for Any Mortality and Malformation (AID 2284404)
Method in brief: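 Dechorionated Tropical 5D wild-type embryos, one per well from 6 hpf, static exposure in sealed, dark plates at 28C until 120 hpf, 0.64% DMSO final. Brightfield scoring of mortality and malformations as binary presence/absence, pooling 13 morphology endpoints.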

[13] = IUF_NPC1_cytotoxicity_72hr: Cytotoxicity Assessment at 72 hours in the Leibniz Research Institute for Environmental Medicine (IUF) Neural Progenitor Cell Proliferation Assay (NPC1) (AID 2284332; active = hit-call score of the fitted dose curve at least 0.9, where 1 is the maximum;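 also: rising LDH signal means more cytotoxicity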)
Method in brief: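 Single human fetal cortex neural progenitor spheres (GW 16-19, 0.25-0.35 mm) in EGF/FGF proliferation medium were exposed to compound for 72 h at 37C without renewal. Medium LDH release was read as resorufin fluorescence and fitted as gain-of-signal.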

[14] = TAMU_PeakParms_SingleDonor1434_Asystole: Texas A&M University (TAMU) 1.5-hr Human Induced Pluripotent Stem Cell (iPSC)-derived Cardiomyocytes Calcium (Ca+2) Flux Assay for Cardiotoxicity: Asystole (quiescence of beating) (AID 2284328; active = hit-call score of the fitted dose curve at least 0.9, where 1 is the maximum)
Method in brief: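 Donor 1434 iPSC-cardiomyocytes exposed 90 min at 37C, 5% CO2, to 0.2, 1, 10 and 100 uM in 0.5% DMSO. Ca2+ dye fluorescence gave average peak frequency; POD is EC95, a 95% beat-rate drop versus controls.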

[15] = CCTE_Deisenroth_DEVTOX-GLR_legacy_CellCount: (Legacy) Viability Assessment in CCTE's DevTox GLR-Endo Assay, Deisenroth Lab (AID 2284331); conditions: actives raise or lower the signal
Method in brief: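 Viability is taken from imaged nuclei counts in fixed RUES2-GLR cultures after 48 h of differentiation under two 24 h-spaced chemical exposures, 10 concentrations from 1 nM to 200 uM, gain or loss versus DMSO baseline.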

[16] = tested on: SRY-box transcription factor 17 (SOX17) Protein Expression, Deisenroth Lab, SOX17 (gene 64321); assay: CCTE_Deisenroth_DEVTOX-GLR_legacy_Sox17: (Legacy) CCTE's DevTox GLR-Endo Assay Evaluation of SRY-box transcription factor 17 (SOX17) Protein Expression, Deisenroth Lab (AID 2284341); conditions: actives raise or lower the signal
Method in brief: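 Endoderm-differentiation readout in RUES2-GLR human pluripotent cells at 48 h, concentrations spanning 1 nM - 200 uM. Sox17-positive cells divided by total cell count; gain or loss relative to DMSO solvent control, n=4 experimental replicates.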

[17] = tested on: SRY-box transcription factor 2 (SOX2) Protein Expression, Deisenroth Lab, SOX2 (gene 6657); assay: CCTE_Deisenroth_DEVTOX-GLR_legacy_Sox2: (Legacy) CCTE's DevTox GLR-Endo Assay Evaluation of SRY-box transcription factor 2 (SOX2) Protein Expression, Deisenroth Lab (AID 2284346)
Method in brief: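 RUES2-GLR human pluripotent cells were differentiated for 48 h with two chemical doses 24 h apart, over 1 nM-200 uM. Sox2+ cells were those above 5x BMAD of the endoderm-control median; percent Sox2+ minus the 0.2% DMSO median was used, from n=4 replicates.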

[18] = VALA_TUBIPS_Antagonist_CellCount: Viability Assessment in the VALA Sciences human iPS-derived Endothelial Tubule Formation (TUBIPS) Antagonism Assay (AID 2284335; active = hit-call score of the fitted dose curve at least 0.9, where 1 is the maximum)
[19] = VALA_MIGHUV1_ScratchOnly_WoundArea: VALA Sciences human Umbilical Vein Endothelial Cell Migration (MIGHUV) Assay, Area of Scratch Wound Inhibited Recovery (AID 2284336; active = hit-call score of the fitted dose curve at least 0.9, where 1 is the maximum)
Method in brief: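 HUVEC monolayers (9000 cells/well) were scratched after 24 h, dosed within 30 min (six concentrations, triplicate, 0.1% DMSO), allowed 24 h recovery, then fixed. Hoechst-stained nuclei in the wound imaged; cytochalasin D as reference.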

Measured: AC50

CCOC(=O)C(O)(c1ccc(Cl)cc1)c1ccc(Cl)cc1
active: SERPINA7 (gene 6906) 7.32 µM

O=C(O)C(F)(F)C(F)(F)C(F)(F)C(F)(F)C(F)(F)C(F)(F)C(F)(F)C(F)(F)C(F)(F)F
active: [5] 19.5 µM | [12] 8.9 µM
inactive: [1] | [2] | [3] | [4] | [6] | [7] | [8] | [9] | [10] | [11]

CCCCCCOC(=O)c1ccccc1C(=O)OCCCCCC
active: SERPINA7 (gene 6906) 5.7 µM

O=C(O)C(F)(F)C(F)(F)C(F)(F)C(F)(F)C(F)(F)C(F)(F)C(F)(F)C(F)(F)F
active: SERPINA7 (gene 6906) 86.5 µM
inactive: [3] | [4] | [5] | [6] | [7] | [8] | [9] | [10] | [11] | [12]

Cc1ccccc1CO[C@@H]1C[C@@]2(C(C)C)CC[C@]1(C)O2
active: SERPINA7 (gene 6906) 22.9 µM

O=NN(c1ccccc1)c1ccccc1
active: SERPINA7 (gene 6906) 13.9 µM

CCC(C)(c1ccc(O)cc1)c1ccc(O)cc1
active: SERPINA7 (gene 6906) 13.7 µM

CCOP(=S)(OCC)SCSC(C)(C)C
inactive: [13] | [1] | [2]

C=CC(N)=O
inactive: [14] | [15] | [13] | [16] | [17]

CCCCCCCCCc1ccc(O)cc1
active: SERPINA7 (gene 6906) 5.76 µM

CC(C)(O)C(=O)Nc1ccc([N+](=O)[O-])c(C(F)(F)F)c1
active: SERPINA7 (gene 6906) 35.6 µM

c1cc2ccc3cccc4ccc(c1)c2c34
inactive: [14]

CC1=C2C[C@H]3[C@@H](CC=C4C[C@@H](O)CC[C@@]43C)[C@@H]2CC[C@]12O[C@@H]1C[C@H](C)CN[C@H]1[C@H]2C
inactive: [15] | [16] | [17]

CC(C)(c1ccccc1)c1ccc(O)cc1
active: SERPINA7 (gene 6906) 3.54 µM

Sc1ccccc1
active: SERPINA7 (gene 6906) 14.1 µM

COc1ccc(O)c(C(C)(C)C)c1
inactive: [1] | [2]

CC(c1ccc(O)cc1)(c1ccc(O)cc1)c1ccc(O)cc1
active: SERPINA7 (gene 6906) 11.5 µM

O=S(=O)(O)C(F)(F)C(F)(F)C(F)(F)C(F)(F)C(F)(F)C(F)(F)F
inactive: [13] | [1] | [2] | [3] | [4] | [5] | [6] | [7] | [8] | [9] | [10] | [11]
active: [5] 85.1 µM | [6] 84.8 µM | [8] 85.1 µM | [9] 84.8 µM | [10] 81.8 µM | [11] 84.8 µM | [12] 85.1 µM and 71.3 µM

O=S(=O)(O)C(F)(F)C(F)(F)C(F)(F)C(F)(F)F
not listed: [14] | [15] | [16] | [17] | [18] | [19]
inactive: all other assays above

NS(=O)(=O)C(F)(F)C(F)(F)C(F)(F)C(F)(F)C(F)(F)C(F)(F)C(F)(F)C(F)(F)F
active: [4] 16.4 µM | [5] 3.27 µM | [7] 5.51 µM | [12] 2.59 µM
inactive: [1] | [2] | [3] | [6] | [8] | [9] | [10] | [11]

CCC(C)c1cc([N+](=O)[O-])cc([N+](=O)[O-])c1O (configuration not stated)
active: SERPINA7 (gene 6906) 19.3 µM

CO/C=C(/C(=O)OC)c1ccccc1COc1cccc(C(F)(F)F)n1
active: [1] 35.8 µM | [2] 20 µM
inactive: [13]

O=C(O)C(F)(F)C(F)(F)C(F)(F)C(F)(F)C(F)(F)F
inactive: [3] | [4] | [5] | [6] | [7] | [8] | [9] | [10] | [11] | [12]

ClC1=C(Cl)[C@]2(Cl)[C@@H]3[C@@H]4C[C@@H]([C@H]5O[C@@H]45)[C@@H]3[C@@]1(Cl)C2(Cl)Cl
inactive: [14]
active: SERPINA7 (gene 6906) 1.56 µM

Cc1cc(-c2ccc(N)c(C)c2)ccc1N
active: SERPINA7 (gene 6906) 26.5 µM and 35.2 µM

Oc1ccc(C(c2ccc(O)cc2)(C(F)(F)F)C(F)(F)F)cc1
active: SERPINA7 (gene 6906) 17.1 µM
inactive: [18] | [19]
